Test results as given in PubChem BioAssay.
Values without a mark were called inactive. Results filed as inconclusive are left out. For some assays here: Entries with a potency or affinity are not part of this list. The source made the active and inactive calls. Unless noted, the rule behind the calls is not given here.

Tests used:
[1] = antimalarial activity against Dd2 strain (AID 2302;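 active = growth inhibition above 50% at the single 2 µM test dose, taken to imply half-maximal potency below 2 µM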;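 note: 0% = DMSO untreated growth and 100% = chloroquine plus artemisinin killed control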); conditions: P. falciparum Dd2 in RBCs, LDH growth readout, 72 h; at 2 µM; stronger effect = higher value
[2] = HepG2 cytotoxicity, primary screen, cytotoxicity control for P. falciparum antimalarial project, cell-based, ATP luminescence (AID 2303;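 active = inhibition above 50%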;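 note: 0% = DMSO wells and 100% = digitonin-killed cells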); conditions: HepG2 viability, 24-48 h, at 10 µM, stronger effect = higher value
[3] = biological target: L-lactate dehydrogenase (Plasmodium falciparum (isolate CDC / Honduras)) (UniProt Q27743); experiment: PfLDH activity inhibition – cell lysate, 3D7 strain, counter-screen for P. falciparum growth inhibition project (AID 2304);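 note: 0% = vehicle and 100% = reference inhibitor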; conditions: P. falciparum 3D7 crude extract, LDH APAD/NBT absorbance; at 2 µM; stronger effect = higher value
Chain of L-lactate dehydrogenase (Plasmodium falciparum (isolate CDC / Honduras)) (Q27743 whole entry, looked up): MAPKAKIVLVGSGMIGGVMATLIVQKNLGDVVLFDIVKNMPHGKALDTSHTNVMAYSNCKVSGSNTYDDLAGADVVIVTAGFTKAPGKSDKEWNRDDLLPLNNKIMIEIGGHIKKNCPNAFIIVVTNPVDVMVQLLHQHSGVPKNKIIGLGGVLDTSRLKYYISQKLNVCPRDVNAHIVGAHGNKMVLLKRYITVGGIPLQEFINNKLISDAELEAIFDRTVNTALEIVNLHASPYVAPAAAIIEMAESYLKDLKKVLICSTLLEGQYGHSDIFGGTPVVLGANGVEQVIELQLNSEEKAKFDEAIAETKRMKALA

[4] = inhibition of 3D7 malaria parasite growth – strain 3D7 (AID 2306);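 note: 0% = DMSO wells and 100% = chloroquine plus artemisinin control wells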; conditions: P. falciparum 3D7 erythrocytic growth, LDH absorbance, 72 h; at 2 µM; stronger effect = higher value
[5] = biological target: Calcium-dependent protein kinase 1 (Plasmodium falciparum (isolate 3D7)) (UniProt P62344); experiment: PfCDPK1 kinase inhibitors, biochemical, TCAMS library (AID 1159585; cut-off not given, nearly all actives have IC50 up to about 0.98 µM;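 note: inhibitors leave more ATP so luminescence rises with inhibition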); conditions: recombinant PfCDPK1, Kinase-Glo ATP depletion luminescence
Chain of Calcium-dependent protein kinase 1 (Plasmodium falciparum (isolate 3D7)) (P62344 whole entry, looked up): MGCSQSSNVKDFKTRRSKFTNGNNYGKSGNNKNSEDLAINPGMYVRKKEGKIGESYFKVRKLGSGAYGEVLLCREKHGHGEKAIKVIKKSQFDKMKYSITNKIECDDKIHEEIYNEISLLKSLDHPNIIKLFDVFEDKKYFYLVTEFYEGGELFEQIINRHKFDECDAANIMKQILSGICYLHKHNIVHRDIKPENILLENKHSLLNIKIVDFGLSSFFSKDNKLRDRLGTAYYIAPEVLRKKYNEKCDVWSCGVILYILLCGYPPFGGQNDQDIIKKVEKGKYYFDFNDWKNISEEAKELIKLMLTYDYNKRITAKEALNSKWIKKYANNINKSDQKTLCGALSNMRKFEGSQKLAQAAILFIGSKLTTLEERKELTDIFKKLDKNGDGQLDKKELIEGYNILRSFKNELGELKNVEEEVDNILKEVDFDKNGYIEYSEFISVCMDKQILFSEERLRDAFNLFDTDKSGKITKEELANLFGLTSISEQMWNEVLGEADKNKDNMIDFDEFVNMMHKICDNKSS

[6] = biological target: Protein kinase 7 (PK7), Plasmodium falciparum 3D7 (PF3D7_0213400) (UniProt Q7YTF7); experiment: inhibition of Plasmodium PK7 catalytic activity – biochemical, TCAMS antimalarial set, Kinase-Glo luminescence (AID 1159587); conditions: recombinant PfPK7, Kinase-Glo ATP depletion luminescence
Chain of Protein kinase 7 (PK7), Plasmodium falciparum 3D7 (PF3D7_0213400) (Q7YTF7 1-343): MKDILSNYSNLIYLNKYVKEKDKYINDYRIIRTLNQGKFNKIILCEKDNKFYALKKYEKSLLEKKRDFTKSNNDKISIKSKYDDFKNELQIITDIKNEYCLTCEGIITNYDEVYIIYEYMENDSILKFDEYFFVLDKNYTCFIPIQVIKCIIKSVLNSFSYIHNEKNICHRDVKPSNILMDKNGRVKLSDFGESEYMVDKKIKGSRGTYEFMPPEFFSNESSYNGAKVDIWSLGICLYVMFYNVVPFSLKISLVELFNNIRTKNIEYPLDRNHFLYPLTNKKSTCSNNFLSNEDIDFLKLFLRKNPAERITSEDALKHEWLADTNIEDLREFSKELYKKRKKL

[7] = biological target: Calcium-dependent protein kinase 4 (Plasmodium falciparum (isolate 3D7)) (UniProt Q8IBS5); experiment: PfCDPK4 kinase inhibitors, biochemical, TCAMS library (AID 1159588; cut-off not given, nearly all actives have IC50 up to about 0.91 µM); conditions: recombinant PfCDPK4, Kinase-Glo ATP depletion luminescence
Chain of Calcium-dependent protein kinase 4 (Plasmodium falciparum (isolate 3D7)) (Q8IBS5 whole entry, looked up): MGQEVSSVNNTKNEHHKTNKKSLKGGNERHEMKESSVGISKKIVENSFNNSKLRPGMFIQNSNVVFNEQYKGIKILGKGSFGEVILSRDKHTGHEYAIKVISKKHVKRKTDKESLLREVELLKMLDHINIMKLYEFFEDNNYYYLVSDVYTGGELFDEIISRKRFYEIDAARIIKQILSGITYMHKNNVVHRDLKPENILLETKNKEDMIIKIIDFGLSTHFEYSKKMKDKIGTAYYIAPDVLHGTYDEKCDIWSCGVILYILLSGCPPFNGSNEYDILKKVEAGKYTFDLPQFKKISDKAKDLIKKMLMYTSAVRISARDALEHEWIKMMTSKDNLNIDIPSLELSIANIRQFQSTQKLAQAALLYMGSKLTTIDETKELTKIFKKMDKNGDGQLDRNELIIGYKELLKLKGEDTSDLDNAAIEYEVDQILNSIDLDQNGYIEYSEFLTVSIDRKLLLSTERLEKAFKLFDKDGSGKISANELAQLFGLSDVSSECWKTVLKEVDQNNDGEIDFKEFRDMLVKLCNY

[8] = biological target: Plasmodium falciparum protein kinase 6 (PK6, PF3D7_1337100) (UniProt Q8IDW1); experiment: PfPK6 kinase inhibitors, biochemical, TCAMS library (AID 1159586); conditions: recombinant PfPK6, Kinase-Glo ATP depletion luminescence
Chain of Plasmodium falciparum protein kinase 6 (PK6, PF3D7_1337100) (Q8IDW1 1-305): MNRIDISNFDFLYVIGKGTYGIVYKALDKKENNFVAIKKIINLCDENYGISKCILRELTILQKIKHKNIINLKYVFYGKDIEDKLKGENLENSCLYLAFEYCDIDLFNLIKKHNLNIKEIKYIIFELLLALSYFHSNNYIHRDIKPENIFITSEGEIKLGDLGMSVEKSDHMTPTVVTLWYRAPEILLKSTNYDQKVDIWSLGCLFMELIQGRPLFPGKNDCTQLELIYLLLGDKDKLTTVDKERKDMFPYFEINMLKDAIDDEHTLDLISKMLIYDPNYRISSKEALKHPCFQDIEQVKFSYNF

[9] = growth inhibition of DIPG glioma cells, dose response, cell-based, SU-DIPG-XIII, MIPE4.0, CellTiter-Glo, qHTS (AID 1347061; cut-off not given, nearly all actives have AC50 up to about 37 µM;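 note: cells exposed to compound for 48 hours before readout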); conditions: SU-DIPG-XIII viability, CellTiter-Glo ATP luminescence
[10] = growth inhibition of DIPG glioma cells, dose response, cell-based, JHH-DIPG-1, MIPE4.0, CellTiter-Glo, qHTS (AID 1347062; cut-off not given, nearly all actives have AC50 up to about 27 µM;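 note: cells exposed to compound for two days before readout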); conditions: JHH-DIPG-1 viability, CellTiter-Glo ATP luminescence
[11] = growth inhibition of DIPG glioma cells, dose response, cell-based, SU-DIPG-IV, MIPE4.0, CellTiter-Glo, qHTS (AID 1347063; cut-off not given, nearly all actives have AC50 up to about 30 µM;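 note: compound exposure lasted 48 hours before the viability readout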); conditions: SU-DIPG-IV viability, CellTiter-Glo ATP luminescence
[12] = growth inhibition of DIPG glioma cells, dose response, cell-based, SU-DIPG-XIII, MIPE5.0, CellTiter-Glo, qHTS (AID 1347064; cut-off not given, nearly all actives have AC50 up to about 23 µM;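 note: cells exposed to compound for 48 hours before the viability read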); conditions: SU-DIPG-XIII viability, CellTiter-Glo ATP luminescence
[13] = SU-DIPG-XXV glioma cell viability, MIPE5.0 library, qHTS (AID 1347068; cut-off not given, nearly all actives have IC50 up to about 30 µM;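 note: cells exposed to compound for 48 hours before viability readout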)

Structure (SMILES)	growth inhibition [1]	inhibition [2]	inhibition [3] [%]	growth inhibition [4]	outcome [5]	outcome [6]	outcome [7]	outcome [8]	AC50 [9]	AC50 [10]	AC50 [11]	AC50 [12]	IC50 [13]
CN1CCC(NC(=O)c2cccc(Nc3cc(Nc4cccc(Br)c4)ncn3)c2)CC1	6%	25%	1	94% (active)	inactive	inactive	inactive						
Cn1nc(-c2ccc(NC(=O)Nc3ccc4ccccc4c3)c(F)c2)c2cnc(NCCN3CCOCC3)nc21	3%	62% (active)	1	93% (active)	inactive	inactive	inactive						
CN(c1ccc(NC(=O)Nc2cccc(Cl)c2)cc1)c1ccnc(N)n1	40%	75% (active)	-1	100% (active)	inactive	inactive	inactive						
CCN(CC)CCCNc1nccc(N(C)c2ccc(NC(=O)Nc3cc(C(F)(F)F)ccc3F)cc2)n1	19%	96% (active)	-6	94% (active)	inactive	inactive	inactive						
O=C(Nc1cccc(-c2nn3ccccc3c2-c2ccnc(Nc3ccc(-c4ccn[nH]4)cc3)n2)c1)c1c(F)cccc1F						inactive		inactive					
CN(c1ccc2c(c1)nc(NCc1ccc(F)cc1)n2C)c1ccnc(Nc2ccc(CS(C)(=O)=O)cc2)n1	79% (active)	48%	7	97% (active)	inactive	inactive	inactive						
Oc1cc(-c2nc(-c3ccccc3)[nH]c2-c2ccncc2)ccc1Cl	91% (active)	64% (active)	-6	96% (active)		inactive	inactive	inactive	16.6 µM (active)	13.2 µM (active)	2.35 µM (active)	9.34 µM (active)	23.5 µM (active)
CS(=O)(=O)Cc1ccc(Nc2ncc(Cl)c(Nc3cccnc3C(N)=O)n2)cc1	97% (active)	54% (active)	-4	97% (active)	inactive	inactive	inactive						
Cc1ccc(Nc2nc3cc(Nc4ccnc(Nc5cccc(CS(C)(=O)=O)c5)n4)ccc3o2)cc1	81% (active)	55% (active)	4	101% (active)	inactive	inactive	inactive						
CC(=O)Nc1ccc(Nc2ncc([N+](=O)[O-])c(Nc3ccccc3C(N)=O)n2)cc1	97% (active)	42%	2	98% (active)	inactive	inactive	inactive						
N=C(N)c1ccc(Nc2nc(Nc3ccc(-c4ccccc4)cc3)ncc2[N+](=O)[O-])cc1	35%	11%	-3	99% (active)	inactive	inactive	inactive						
C#CCNC(=O)c1ccc(-c2ccnc(Nc3cccc(CCCN4CCOCC4)c3)n2)s1	45%	54% (active)	-4	82% (active)	inactive	inactive	inactive						
COc1cc2nccc(Nc3ccc(Oc4ccccc4)cc3)c2cc1OC	99% (active)	13%	-1	102% (active)		inactive	inactive	inactive					
CCN(CC)CCNC(=O)c1ccc(Nc2ncc([N+](=O)[O-])c(Nc3ccccc3OC)n2)cc1	58% (active)	59% (active)	-6	97% (active)	inactive	inactive	inactive						
COc1c(CN2CCCC2)cccc1-c1cc2c(-c3ccc(C(=O)O)c(C(C)C)c3)ccnc2[nH]1	98% (active)	56% (active)	-1	99% (active)	inactive	inactive	inactive						
CC(=O)c1ccc(NC(=O)Nc2ccc(N(C)c3ccnc(Nc4cccc(CS(C)(=O)=O)c4)n3)cc2)cc1	98% (active)	86% (active)	-1	100% (active)	inactive	inactive	inactive						
Nc1ncc(-c2cccc(F)c2)cc1-c1nc2ccc(F)cc2[nH]1	88% (active)	54% (active)	-3	100% (active)	inactive	inactive	inactive						
Cc1cc(Nc2nc(Nc3cccc(Cl)c3)nc3ccccc23)n[nH]1	95% (active)	9%	-2	103% (active)	inactive	inactive	inactive						
CN(C)Cc1ccc(-c2ccc3c(Nc4ccc(Cl)cc4F)ccnc3c2)o1	99% (active)	13%	-3	100% (active)		inactive	inactive	inactive					
N=C(N)c1ccc(Nc2nccc(Nc3nc(-c4ccccc4)cs3)n2)cc1	75% (active)	13%	-8	96% (active)	inactive	inactive	inactive						
Cc1ccc(Nc2nccc(Nc3ccc4c(c3)nc(Nc3cc(C(C)(C)C)on3)n4C)n2)cc1S(C)(=O)=O	99% (active)	30%	-5	100% (active)		inactive	inactive	inactive					
NS(=O)(=O)c1cccc(Nc2nccc(-c3cnn4ncccc34)n2)c1	89% (active)	39%	0	89% (active)	inactive	inactive	inactive						

Structure (SMILES)	growth inhibition [1]	inhibition [2]	inhibition [3] [%]	growth inhibition [4]	outcome [5]	outcome [6]	outcome [7]	outcome [8]	AC50 [9]	AC50 [10]	AC50 [11]	AC50 [12]	IC50 [13]
CN(c1ccc2c(c1)nc(NCc1ccccc1)n2C)c1ccnc(Nc2ccc(CS(C)(=O)=O)cc2)n1	69% (active)	61% (active)	4	94% (active)	inactive	inactive	inactive						
O=C(NCCN1CCC(c2ccncc2)CC1)c1ccc(Nc2nccc(Nc3ccc(Oc4ccccc4)cc3)n2)cc1	90% (active)	17%	1	102% (active)		inactive	inactive	inactive					
CCNC(=O)Nc1ccc(N(C)c2ccnc(Nc3ccc(CS(C)(=O)=O)cc3)n2)cc1	99% (active)	-5%	2	101% (active)	inactive	inactive	inactive						
O=C(O)c1cccnc1Sc1ccc(Cl)cc1	4%	5%	3	100% (active)	inactive	inactive	inactive						
O=C(Cc1ccc(Nc2nccc(Nc3cccc4[nH]ncc34)n2)cc1)Nc1ccc(C(F)(F)F)cc1	69% (active)	12%	-6	100% (active)	inactive	inactive	inactive						
CS(=O)(=O)Cc1cccc(Nc2ncc(Cl)c(Nc3cccnc3C(N)=O)n2)c1	97% (active)	56% (active)	-3	96% (active)	inactive	inactive	inactive						
COCCNCc1cccc(-c2ccc3c(Nc4ccc(Oc5ccccc5)cc4)ccnc3c2)c1	99% (active)	25%	2	101% (active)		inactive	inactive	inactive					
c1ccc(Oc2ccc(Nc3ccnc(Nc4ccc(OCCN5CCCCC5)cc4)n3)cc2)cc1	66% (active)	23%	-2	97% (active)		inactive	inactive	inactive					
COc1ccc(C(=O)NCC(C)(C)c2nc(-c3ccc(Cl)c(O)c3)c(-c3ccncc3)[nH]2)cc1OCCN(C(C)C)C(C)C	96% (active)	62% (active)	4	102% (active)		inactive	inactive	inactive					
Oc1cc(-c2nc(C3(CNCc4ccc(Cl)cc4)CCCCC3)[nH]c2-c2ccncc2)ccc1Cl	99% (active)	35%	2	100% (active)		inactive	inactive	inactive					
CC(C)(CNC(=O)[C@H]1CCCCN1)c1nc(-c2ccc(Cl)c(O)c2)c(-c2ccncc2)[nH]1	98% (active)	6%	-3	98% (active)		inactive	inactive	inactive					
CCn1c(-c2nonc2N)nc2c(-c3cccc(NC(=O)Nc4ccc(Cl)cc4)c3)ncc(OCCCN)c21	72% (active)	26%	-1	96% (active)		inactive	inactive	inactive					
N#Cc1ccc(-c2cnc3ccc(NCCc4cccnc4)nn23)cc1	81% (active)	27%	6	99% (active)		inactive	inactive	inactive					
Clc1ccc(-c2cnc3ccc(NCCc4cccnc4)nn23)cc1	32%	34%	-4	97% (active)		inactive	inactive	inactive					
CC(C)(CNC(=O)C1CCN(CCOc2ccc(Cl)cc2)CC1)c1nc(-c2ccc(Cl)c(O)c2)c(-c2ccncc2)[nH]1	5%	40%	7	102% (active)		inactive	inactive	inactive					
CC(C)(CN)c1nc(-c2ccc(Cl)c(O)c2)c(-c2ccncc2)[nH]1	98% (active)	34%	0	97% (active)		inactive	inactive	inactive					
O=C(NCCN1CCCC1)c1cccc(Nc2nccc(Nc3ccc(Oc4ccccc4)cc3)n2)c1	18%	33%	-3	100% (active)		inactive	inactive	inactive					
CCn1c(-c2nonc2N)nc2c(-c3ccc(CO)o3)ncc(OCCCN)c21	97% (active)	-12%	-3	93% (active)		inactive	inactive	inactive					
COc1ccc(-c2cnn3ccc(Nc4cc(OC)c(OC)c(OC)c4)nc23)cc1OC	100% (active)	57% (active)	-4	98% (active)		inactive	inactive	inactive					
NCC1(c2nc(-c3ccc(Cl)c(O)c3)c(-c3ccncc3)[nH]2)CCCCC1	98% (active)	48%	-2	98% (active)		inactive	inactive	inactive					
COc1ccc2nc(-c3cc(-c4ccc(NC(C)=O)cc4)cnc3N)[nH]c2c1	73% (active)	55% (active)	-1	93% (active)		inactive	inactive	inactive					
COc1ccc(-c2cnc3ccc(N4CCCC4)nn23)cc1OC	98% (active)	40%	0	98% (active)		inactive	inactive	inactive					
